Test results reported in PMC8384837, “Expanding the binding specificity for RNA recognition by a PUF domain”.

The sequences below were run against PUM1 PUF domain R5-GRA (Homo sapiens, UniProt Q14671 828-1176, C1007G;Q1011A) (assay: yeast three-hybrid, YBZ-1, SC-Leu-His + 0.5 mM 3-AT, 4 days). Details: tags: N-Gal4 AD-HA kept; label: inside an RPR1-promoter hybrid RNA with tandem MS2 sites; ssRNA.
PUM1 PUF domain R5-GRA, sequence (Q14671 828-1176 C1007G/Q1011A): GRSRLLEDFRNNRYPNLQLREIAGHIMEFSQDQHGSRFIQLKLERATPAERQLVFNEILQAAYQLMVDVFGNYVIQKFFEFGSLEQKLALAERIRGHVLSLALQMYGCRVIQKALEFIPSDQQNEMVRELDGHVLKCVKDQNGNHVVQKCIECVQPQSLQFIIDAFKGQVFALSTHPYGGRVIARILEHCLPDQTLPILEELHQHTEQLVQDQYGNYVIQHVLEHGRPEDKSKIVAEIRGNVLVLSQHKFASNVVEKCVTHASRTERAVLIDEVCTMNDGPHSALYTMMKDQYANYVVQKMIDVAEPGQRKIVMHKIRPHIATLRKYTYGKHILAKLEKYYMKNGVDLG
Outline: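 The interaction score is the log change in how often each variant appears, from input to selection. Frequencies came from PCR-amplified, Illumina-sequenced repeat regions of Pumilio-1 PUF domain libraries grown in strain YBZ-1 (LexA–MS2 coat fusion, HIS3 reporter) alongside matching RNA elements. Input plates were SC-Leu and selection plates were SC-Leu-His + 0.5 mM 3-AT, each for four days, and the log2 calculation used a pseudocount of 1 where a variant was absent.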
In the case of “GGCUAGAACUAGUGGAUCCCCCGGCGCCCGGCGGCUCGAGCCCGGGUAAGUGUAAAUAGUCUGCAUGCCGCCGGGCGCCAUGCCUGCAGGUCGACUCUAGAAAACAUG”, the binding signal is reported as 2.95 log2 enrichment (interaction score).
In the case of “GGCUAGAACUAGUGGAUCCCCCGGCGCCCGGCGGCUCGAGCCCGGGUAAGUGUGAAUAGUCUGCAUGCCGCCGGGCGCCAUGCCUGCAGGUCGACUCUAGAAAACAUG”, the binding signal is reported as 1.36 log2 enrichment (interaction score).
With “GGCUAGAACUAGUGGAUCCCCCGGCGCCCGGCGGCUCGAGCCCGGGUAAGUGUUAAUAGUCUGCAUGCCGCCGGGCGCCAUGCCUGCAGGUCGACUCUAGAAAACAUG” the binding signal was 2.93 log2 enrichment (interaction score).
